Screening data: PubChem BioAssay, National Center for Advancing Translational Sciences (NCATS)
Shown are actives, neighbours in structure and some others; about 2% of the full set was active somewhere.
mIDH1 inhibitor – blocks human mutant IDH1 R132H enzyme; O75874; IDH1-R132H enzyme, NADPH consumption, diaphorase/resazurin fluorescence; Potency, µM (highest dose often 76.6 µM), without a hit: at the highest dose activity change, negative = inhibition, most hits filed as inhibitors; 0.093% of 390,000 active; AID 602179; further: potency means the concentration at half of the fitted maximal effect; on the % scale 0 is the no-effect control and ±100 the full control effect; nearly all actives have a fitted effect of over 65% in size
Target sequence (O75874 whole entry R132H, stated change not applied): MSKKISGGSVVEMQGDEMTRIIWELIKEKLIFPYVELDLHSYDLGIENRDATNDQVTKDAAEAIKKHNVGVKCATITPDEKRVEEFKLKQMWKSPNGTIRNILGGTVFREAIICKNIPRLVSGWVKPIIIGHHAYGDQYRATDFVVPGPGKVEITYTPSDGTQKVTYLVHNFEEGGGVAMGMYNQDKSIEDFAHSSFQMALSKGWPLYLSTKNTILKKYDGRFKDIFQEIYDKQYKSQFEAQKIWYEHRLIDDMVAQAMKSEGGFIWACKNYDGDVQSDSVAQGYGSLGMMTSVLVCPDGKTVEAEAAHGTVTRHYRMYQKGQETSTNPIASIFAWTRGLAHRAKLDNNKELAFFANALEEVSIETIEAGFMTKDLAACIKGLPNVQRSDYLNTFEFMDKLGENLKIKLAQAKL
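IDH1-R132H (0.5 ug/mL dispensed) in pH 7.5 Tris buffer was preincubated 30 min with compound, then given a substrate mix of 0.016 mM NADPH and 2 mM alpha-KG for 80 min at room temperature; remaining NADPH was read by diaphorase/resazurin fluorescence.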
Abeta rescue – compounds reversing amyloid beta toxicity in yeast; yeast expressing A-beta42, growth rescue, OD600, 48 h; response scale: 0% DMSO, 100% iron-clioquinol control; Potency, µM (highest dose often 46.1 µM), hits mostly activators; 0.063% of 410,000 active; further: potency means the concentration at half of the fitted maximal effect; nearly all actives have a fitted effect of over 55% in size
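Yeast A-beta toxicity model in growth medium with pinned compounds, 48 h at 30 C; growth read as absorbance at 600 nm. Normalized to FeCl3/clioquinol equimolar mix (positive) and DMSO (negative).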
LDHA inh – inhibitors of human lactate dehydrogenase A | P00338 | purified LDHA, NADH/diaphorase-resazurin fluorescence; hits give low values | activity change, % (values are at about 110 or 230 µM) | 0.15% of 480,000 active; in the data active means activity change below about -30%; inconclusive means mostly about -25% to -30%;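 further: plate controls were DMSO wells for no effect and wells without enzyme for full effect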
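Resorufin fluorescence (ex540/em590), read at 0 and 20 min after diaphorase/resazurin addition, reports the NADH left after a 5 min room-temperature reaction of 2 nM human LDH5 with 0.06 mM NADH and 0.2 mM pyruvate.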
FUS yeast rescue – FUS proteinopathy suppression in yeast | S. cerevisiae FUS-expressing, growth rescue, OD600, 24 h | Potency, µM (titrated, usually from 76.6 µM), actives largely listed as activators | 0.24% of 390,000 active | AID 1347120;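 further: potency means the concentration at half of the fitted maximal effect; plate controls were DMSO vehicle for no effect and reference control for full effect; nearly all actives have a fitted effect of over 55% in size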
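Quantitative HTS measuring growth restoration of FUS-toxic yeast. Galactose-induced cells (OD 0.005) were exposed 24hr at 30C to compounds at several concentrations, then absorbance at 600 nm was recorded.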
TDP43 rescue – TDP-43 toxicity inhibition in yeast. 1.8% of 410,000 active. TDP-43 expressing yeast growth rescue, BacTiter-Glo, 24 h. Potency, µM (doses to about 46.1 µM), for inactives: top-dose growth rescue (activation), hits mostly activators. AID 652104; further: potency means the concentration at half of the fitted maximal effect; % of control where 0% means no effect; nearly all actives have a fitted effect of over 50% in size
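Cell-based yeast growth screen: TDP-43 expression induced in galactose, inoculum OD600=0.02 after raffinose pregrowth to mid-log. Read-out BacTiter-Glo luminescence at 24 hr, 30 deg C; inhibition of toxicity seen as signal increase.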
aSyn yeast inh – alpha-synuclein toxicity inhibition in yeast. Yeast expressing alpha-synuclein, growth rescue, BacTiter-Glo, 24 h. AID 652106. 0.14% of 370,000 active. Potency, µM (doses to about 46.1 µM), without a hit: at the top dose growth rescue (activation), actives largely listed as activators; further: potency means the concentration at half of the fitted maximal effect; % of control where 0% means no effect; nearly all actives have a fitted effect of over 65% in size
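Screening used galactose-induced yeast with toxic alpha-synuclein levels, exposed to compound for 24 hr at 30 deg C. Cell growth, read with BacTiter-Glo luminescence, gave the measured signal.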
IDH1 autofl – interferes with resorufin fluorescence in IDH1 counter-screen | Resorufin detection reagent fluorescence interference, cell-free | inhibition of signal, % at 51.2 µM | 750 tested, under 10 active | shares compounds with mIDH1 inhibitor;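 further: 0% = wells with normal resorufin and full inhibition = wells lacking resorufin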
WT IDH1 inh – wild-type IDH1 (human) inhibition counterscreen. shares compounds with mIDH1 inhibitor. WT IDH1 enzyme, NADPH diaphorase/resazurin fluorescence. Potency, µM (top dose mostly 115 µM), without a hit: at the highest dose activity change, negative = inhibition, hits mostly inhibitors. 9% of 750 active;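 further: potency means the concentration at half of the fitted maximal effect; 0% = full WT IDH1 enzyme control and full inhibition = no enzyme wells; nearly all actives have a fitted effect of over 55% in size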
Target sequence (O75874 whole entry, looked up): as the sequence (O75874 whole entry R132H, stated change not applied) above, with H132R counted along it
mIDH1 confirm – confirmation of human mutant IDH1 inhibitors. AID 624002. Potency, µM (highest dose often 76.6 µM), for inactives: at the top dose activity change, negative = inhibition, most hits filed as inhibitors. 83% of 750 active. shares compounds with mIDH1 inhibitor. IDH1 R132H enzyme, NADPH diaphorase/resazurin fluorescence; further: potency means the concentration at half of the fitted maximal effect; nearly all actives have a fitted effect of over 50% in size
* marks the source's active call; other numbers are inactive results; i = inactive; ? = inconclusive; . = not tested or not shown; ! = repeats disagree. Unless noted, the call rests on the fitted dose curve; in most records, active means well fitted curve in the direction sought with a large enough effect; inconclusive means small, poorly fitted or top-dose-only effect, or another doubt; inactive means no such curve, though single readings can be large; an effect the other way counts as inactive or inconclusive.

SMILES	mIDH1 inhibitor	Abeta rescue	LDHA inh	FUS yeast rescue	TDP43 rescue	aSyn yeast inh	IDH1 autofl	WT IDH1 inh	mIDH1 confirm
Cc1ccc2[nH]c(-c3ccccc3)cc2c1	.	.	7	.	.	.	.	.	.
CC(NC(=O)c1cc(=O)c2ccccc2o1)c1ccccc1 (stereo not given)	.	.	1	.	.	.	.	.	.
CCOC(=O)c1ccccc1NC(=O)c1ccc2c(SCC(=O)O)c3c(nc2c1)CCCC3	41µM*	.	1	i	29%	15%	-2	71µM*	16µM*
Cc1cc(=O)oc2cc(NC(=O)Cc3ccc(Cl)cc3Cl)ccc12	.	.	-19	.	.	.	.	.	.
CC(=O)Nc1cccc(-c2cc(NC(C)=O)c3ncc(-c4cccc(C(F)(F)F)c4)n3c2)c1	.	i	3	?	4%	-3%	.	.	.
CC(C)C[C@@H](CN1CCC[C@@H]1CN1C(=O)C(=O)NC[C@@H]1Cc1ccccc1)N1C[C@H](Cc2ccc(O)cc2)N(CC2CCCCCC2)C(=O)C1=O	28µM*	i	1	i	2%	0%	-6	0%	11µM*
O=c1[nH]c(=S)[nH]c2c1C(c1ccc(F)cc1)OC(CCC(F)(F)F)C2 (stereo not given)	.	i	-10	i	2%	-1%	.	.	.
Cc1cccc(Nc2nnc(SCC(=O)Nc3ccccc3[N+](=O)[O-])s2)c1	5%	i	-4	.	-2%	0%	.	.	.
CCc1ccc(N(C(=O)c2ccco2)C(C(=O)NC2CCCC2)c2ccco2)cc1 (stereo not given)	?	i	-8	i	15%	6%	-7	-7%	40µM*
CC(C)(C)OC(=O)Nc1ccc(C(=O)NCC(c2ccco2)N2CCCC2)cc1 (stereo not given)	.	.	-5	.	.	.	.	.	.
CCOc1ccc(CNC2CCCCC2C)cc1 (stereo not given)	.	.	7	.	.	.	.	.	.
Cc1cc(C)cc(N(CC(=O)Nc2ccc(C(F)(F)F)cc2)S(=O)(=O)c2c(C)[nH]c(=O)[nH]c2=O)c1	10µM*!	i	0	i	1%	1%	8	45µM*	32µM*
COc1ccc(C)cc1N(C(=O)c1snc(C(N)=O)c1N)C(C(=O)NC1CCCC1)c1ccc(F)cc1 (stereo not given)	?	i	-10	?	7%	2%	4	1%	16µM*
O=S(=O)(NCC(c1cccs1)S(=O)(=O)c1ccccc1)c1ccc(F)c(C(F)(F)F)c1 (stereo not given)	-10%	i	-11	i	?	.	.	.	.
C[C@H]1CN([C@@H](C)CO)C(=O)c2cccc(NC(=O)Nc3ccc(C(F)(F)F)cc3)c2O[C@@H]1CN(C)S(=O)(=O)c1ccccc1	?	i	2	?	8%	-10%	2	-14%	?
Brc1ccc2c(c1)C(c1cccs1)=NNC(c1cccnc1)=N2	29µM*	i	4	i	7%	-6%	-10	-4%	22µM*
Cc1ccc(C(C(=O)NC2CCCCC2)N(C(=O)Cc2c[nH]c3ccccc23)c2ccccc2)o1 (stereo not given)	?	i	12	?	-5%	-20%	-9	-12%	7.1µM*
O=C1CC2(CCCCC2)CC(=O)O1	.	.	4	.	.	.	.	.	.
N#Cc1cccc(C(=O)OC(c2ccccc2)c2ccccn2)c1 (stereo not given)	.	.	13	.	.	.	.	.	.
Cc1cc(C#N)c(C)c(SCc2[nH]nc3c2C(c2ccccc2)C(C#N)=C(N)O3)n1 (stereo not given)	?	i	0	i	11%	.	3	?	35µM*
COc1ccc(N(C(=O)c2snc(C(N)=O)c2N)C(C(=O)NC2CCCC2)c2ccc(F)cc2)c(OC)c1 (stereo not given)	?	i	-1	i	-9%	0%	-2	-7%	?
Cc1cccc(Nc2nc(C)c(C(=O)Nc3ccccc3)s2)c1	.	.	1	.	.	.	.	.	.
COc1ccc(-c2[nH]ncc2-c2ccc(Cl)cc2)c(O)c1	5%	?	2	?	?	?	.	.	.
O=C(Nc1ccc2c(c1)OCCO2)c1cc2cc(Br)ccc2[nH]1	.	.	-2	.	.	.	.	.	.
O=C1CSC2(C(=O)N(Cc3ccccc3)c3ccccc32)N1c1ccc(Cl)cc1 (stereo not given)	?	i	-6	i	27%	.	3	11%	25µM*
SMILES	mIDH1 inhibitor	Abeta rescue	LDHA inh	FUS yeast rescue	TDP43 rescue	aSyn yeast inh	IDH1 autofl	WT IDH1 inh	mIDH1 confirm
Cn1c(SCC(=O)N2CCCC2)nc2ccsc2c1=O	.	.	-6	.	.	.	.	.	.
Cc1ccc(-c2cc(C(F)F)n3ncc(C(=O)N4CCCCC4c4cccnc4)c3n2)cc1 (stereo not given)	?	i	-1	i	-21%	-12%	-5	6%	35µM*
CC1(C)C=Cc2c(c3c(c4c(=O)c(-c5ccc(O)cc5)coc24)OC(C)(C)CC3)O1	40µM*	i	1	i	?	1%	9	-14%	25µM*
Cc1ccc(N2C(=O)c3n[nH]c(C)c3C2c2ccc(Cl)cc2)cc1 (stereo not given)	?	i	-11	i	6%	.	-3	-3%	45µM*
O=C1c2[nH]nc(-c3ccccc3O)c2C(c2ccc(F)cc2)N1Cc1ccco1 (stereo not given)	?	i	4	45µM*	27%	5%	-7	5%	40µM*
COc1ccc(-c2c3c(=O)n(C)c(=O)n(C)c3c3n2-c2ccccc2NC3c2ccc(O)cc2O)cc1 (stereo not given)	35µM*	i	1	?	-4%	.	-5	-27%	8.9µM*
CC(=O)C1=C(O)C(=O)N(c2ccc(Br)cc2)C1c1cccc([N+](=O)[O-])c1 (stereo not given)	-3%	i	-4	i	17%	4%	.	.	.
CCCn1cnc2nc(CSc3ccccc3NC(=O)c3ccccc3C)cc(=O)n21	.	.	0	.	.	.	.	.	.
O=C(Cn1cc(/C=C2\NC(=O)N(Cc3ccccc3Cl)C2=O)c2ccccc21)N1CCOCC1	.	.	5	.	.	.	.	.	.
COc1cccc(-c2nc3cc(NC(=O)c4ccc(C)c([N+](=O)[O-])c4)ccc3o2)c1	.	.	-1	.	.	.	.	.	.
CCOc1ccc(C2c3c(-c4ccccc4O)n[nH]c3C(=O)N2Cc2cccnc2)cc1OC (stereo not given)	?	i	10	i	-1%	.	1	-12%	32µM*
